# Screening data deposited in PubChem BioAssay by several laboratories.
# CCHF vOTU inh = CCHFV vOTU protease inhibition. Pep-AMC fluorescence. inhibition, % at 11.5 µM. 370,000 compounds, 0.55% hits; in the data active = inhibition above about 30%
# TcdB inh = inhibitors of Clostridioides difficile toxin B glycohydrolase; P18177; TcdB glycohydrolase enzymatic assay, plate reader; inhibition, % at 9.99 µM; 350,000 compounds, 0.24% hits; AID 652162; in the data active = inhibition above about 10%
# Vc quorum ag = inducers of Vibrio cholerae quorum light production without autoinducers; V. cholerae BH1578 lux reporter, luminescence, 6 h; 350,000 compounds, 0.16% hits; activation, % at 18.7 µM; AID 588436; in the data active = activation mostly above about 9.7%, no sharp cut-off
# PriA SSB inh = blocks PriA binding to SSB C-terminal tail | AID 1272365 | AlphaScreen SSBct-PriA binding, biotinylated peptide | 430,000 compounds, 0.6% hits | inhibition, % at 33 µM; in the data active = inhibition mostly above about 37%, no sharp cut-off; inactive = mostly below about 20%
# DUSP3 inh = inhibitors of human VHR1 phosphatase (DUSP3) | recombinant VHR phosphatase, pNPP absorbance | P51452 | AID 1654 | 290,000 compounds, 0.52% hits | inhibition, % at 13.3 µM; in the data active = inhibition above about 50%
# PrPC TRFRET = reduces human prion protein on the cell surface; 370,000 compounds, 0.43% hits; P04156; AID 720596; inhibition, % at 13.8 µM; cell surface PrPC, TR-FRET read-out; in the data active = inhibition above about 24%
# Numbers stand for hits; n = inactive; x = no result shown; + = active, no number; ! = a repeat was not active. The list is not random: actives were taken first. Their share in the collection is about 1.5%.
SMILES,CCHF vOTU inh,TcdB inh,Vc quorum ag,PriA SSB inh,DUSP3 inh,PrPC TRFRET
O=C(Nc1cccc2c1CCCC2)c1ccccc1Br,n,n,n,n,51.5,n
Cc1ccc(S(=O)(=O)Oc2ccccc2C=NO)cc1,x,x,x,n,x,x
CCCCC(NC(=O)Cc1c(C)c2cc3c4c(oc3cc2oc1=O)CCCC4)C(=O)O (stereo not drawn),n,n,n,n,n,n
O=C(NCCCc1ccccc1)C(=O)NCC1OCCCN1S(=O)(=O)c1ccccc1 (stereo not drawn),x,x,x,n,x,x
CCOC(=O)c1c(C)[nH]c(C)c1C(=O)CSc1nc2ccccc2n1CC,n,n,n,n,55,n
CC(=O)N(C)C1=C(N2CCOCC2)C(=O)c2ccccc2C1=O,x,x,n,n,n,x
COC(=O)c1ccc(NC(=O)CN2CC(=O)Oc3ccccc32)cc1,x,x,x,45.0,x,x
Oc1ccc(/C=N/Nc2nc(N3CCCC3)nc(N3CCCC3)n2)cc1O,n,21,n,x,n,n
N#CCC(=O)NN=Cc1ccccc1OC/C=C/c1ccccc1,x,x,x,71,x,x
Cc1ccc(OCCNC(=O)c2cc(-n3cnnc3)ccc2Cl)cc1C,n,x,n,n,n,n
Nc1ccc(N(c2ccccc2)c2ccc(N)cc2)cc1,n,x,n,41.7,n,n
COc1cccc(C(=O)Nc2ccc(-c3cn4ccsc4n3)cc2)c1OC,x,x,x,n,x,x
O=C(OC1CN(c2nc3ccccc3s2)C1)c1cc(Cl)sc1Cl,x,x,x,n,x,x
Cc1ccc(NS(=O)(=O)c2ccc(N3CCN(c4ccc(O)cc4)CC3)c([N+](=O)[O-])c2)c(C)c1,n,n,n,62.9,n,n
COc1cc(Br)cc2cc(C(=O)Oc3cccc4cccnc34)c(=O)oc12,x,x,x,89,x,x
[O-][N+]1=c2ccc(Nc3ccccc3)cc2=NC12CCCCC2,n,x,n,57.0,n,n
O=c1nc(-c2ccccc2)c2cc(SC(F)F)ccc2[nH]1,n,n,n,n,53,n
Cc1ccc(Nc2c(-c3ccc(N4CCOCC4)cc3)nc3ncccn23)cc1,n,n,n,97,n,n
CCc1ccc(C(=O)NNc2cc(Cl)cc(Cl)c2)cc1,n,n,n,n,n,n
Clc1cc2c(c3ncccc13)OCN(CCC1=CCCCC1)C2,x,x,x,95,x,x
O=C(O)c1cccc2c1NC(C(=O)O)C1CC(Sc3ccccc3[N+](=O)[O-])C(Cl)C21 (stereo not drawn),n,x,n,n,n,n
Cc1ccc(NC(=O)NCCS(=O)(=O)c2c(C)n(Cc3ccc(F)cc3)c3ccccc23)cc1C,x,x,x,n,x,x
CC[n+]1c(/C=C/C=C/c2ccc(N(C)C)cc2)sc2ccccc21,n,n,n,61,n,n
CCOC(=O)C(O)(c1ccc(N(CC)C(=O)OC)cc1)C(F)(F)F (stereo not drawn),n,x,n,n,n,n
O=S(=O)(c1ccccc1S(=O)(=O)N1CCCCC1)N1CCCCC1,x,n,n,n,n,x
SMILES,CCHF vOTU inh,TcdB inh,Vc quorum ag,PriA SSB inh,DUSP3 inh,PrPC TRFRET
Cc1cc(OC2CCN(C(=O)Cc3cccnc3)CC2)cc(=O)o1,x,x,x,n,x,x
O=[N+]([O-])c1ccc(Cl)cc1C=NNc1ccccn1,n,n,n,n,x,n
Cc1ccc2nc(NNC(=O)c3ccc(S(=O)(=O)N4CCc5ccccc5C4)cc3)sc2c1,n,n,n,95,n,n
CCc1nn(CCCC(=O)N2CCN(c3ccc(OC)cc3)CC2)c(=O)c2cc3occc3n12,n,n,n,n,57,n
Cn1c(=O)oc2cc(S(=O)(=O)Nc3ccccc3O)ccc21,n,n,n,n,n,n
Nc1cc(Cl)c2nonc2c1[N+](=O)[O-],n,x,n,n,n,56.2
O=C(CSc1nnc(-c2ccccn2)n1Cc1ccco1)c1ccccc1,n,x,n,n,n,n
Cc1cccc(NC(=O)N2CCCC(c3nnc(-c4cccs4)o3)C2)c1 (stereo not drawn),x,x,x,n,x,x
COc1ccccc1NC(=O)CSc1ncnc2ccccc12,x,x,x,n,x,x
NC(=NOC(=O)c1ccccc1Br)c1cccc([N+](=O)[O-])c1,x,x,x,n,x,x
CC(=O)c1ccccc1N(C(=O)c1ccco1)C(C(=O)NC1CCCC1)c1ccc(C)cc1 (stereo not drawn),n,n,n,n,51.1,n
CCOC(=O)Nc1nc(CC(=O)NCc2ccc(F)cc2)cs1,x,x,x,n,x,x
CCCCC(CC)C(=O)Nc1ccc(C)c(O)c1 (stereo not drawn),n,n,n,n,53.0,n
COc1ccccc1N1CCN(C(=O)c2csc(Nc3ccccc3)n2)CC1,x,x,x,24,x,x
CN=c1scc(-c2ccccc2F)n1/N=C(\C)c1cccnc1,n,n,n,x,57.5,n
COc1cc(C(C)=O)ccc1OCC(O)Cn1ccnc1 (stereo not drawn),x,x,x,n,x,x
CS(=O)(=O)Nc1cccc(C2=NN(C(=O)c3ccccc3)C(c3cccs3)C2)c1 (stereo not drawn),n,13,n,n,n,n
N#C/C(=C\N1CCN(Cc2ccc3c(c2)OCO3)CC1)C(=O)Nc1ccc(F)cc1,x,x,x,n,x,x
COc1ccc(S(=O)(=O)N[C@H]2CC(=O)N(c3cccc(F)c3)C2)cc1OC,x,x,x,n,x,x
Cc1cccc(NC(=O)C(=O)NCC(=O)N2CCOC(c3ccccc3)C2)c1 (stereo not drawn),x,x,x,n,x,x
O=C(NCc1cccnc1)Nc1ccc(Br)cc1,n,n,n,n,52.8,n
O=C(C[C@@H]1C[C@H]2c3cc(NC(=O)c4ccc5c(c4)OCO5)ccc3O[C@H]2[C@H](CO)O1)NCc1cccc(F)c1,x,18,x,x,x,x
O=C(CCS(=O)(=O)c1ccccc1)NCC#CCOc1ccc2c(c1)OCO2,x,x,x,n,x,x
N#CCCN1CCCc2cc(N=Nc3ccc(C(F)(F)F)cc3)ccc21,n,n,n,45.3,n,n
Nc1ccccc1-c1ccccc1N,n,n,n,n,n,n
SMILES,CCHF vOTU inh,TcdB inh,Vc quorum ag,PriA SSB inh,DUSP3 inh,PrPC TRFRET
COc1cc2[nH]cc(C(=O)NCCc3ccccc3)c(=O)c2cc1OC,n,x,n,n,n,n
O=[N+]([O-])c1ccc(Sc2cccc3cccnc23)c([N+](=O)[O-])c1,n,n,n,86.9,n,n
Cc1cc(SCC(=O)NC2CCCCC2)nc2ccccc12,n,n,n,n,n,n
COc1ccc(CCNC(=O)CSc2ccc(-c3ccccn3)nn2)cc1OC,x,x,x,94,x,x
Cc1ccc(S(=O)(=O)Nc2ccccn2)c(C)c1,n,n,n,x,x,n
CCn1nccc1C(=O)Nc1nc2c(s1)Cc1ccccc1-2,x,x,x,n,x,x
Cc1ccccc1C(=O)Nc1nc2c(s1)CC(C)CC2 (stereo not drawn),x,x,x,n,x,x
NS(=O)(=O)c1ccc(NC(=O)CN2CC(=O)Oc3ccccc32)cc1,x,x,x,94.0,x,x
O=C(c1cc2cc([N+](=O)[O-])ccc2oc1=O)n1cccn1,n,n,n,56,n,n
Cc1ccc(S(=O)(=O)N(Cc2ccsc2)Cc2ccco2)cc1C,x,x,x,n,x,x
N#Cc1nc(Cc2ccccc2)oc1N1CCC(Cc2ccccc2)CC1,n,x,n,50,n,n
O=C1C=C(NCCc2cc(Br)c(O)c(Br)c2)C(=O)c2ncccc21,108,n,n,n,x,n
O=C(C1=C[C@H](c2ccc3c(c2)OCO3)C[C@H](OCc2ccc(CO)cc2)O1)N1CCCCCCC1,n,n,n,41.5,n,n
O=C(C1CC1)N1CCCNCC1,x,x,x,n,x,x
Cc1ccc(O)c(Nc2c3ccccc3nc3ccccc23)c1,n,n,n,61.5,52.0,n
C#CCn1c(=NC(=O)c2cc(OCC)c(OCC)c(OCC)c2)sc2cc(S(N)(=O)=O)ccc21,x,x,x,n,x,x
O=C(c1ccco1)[C@@H]1[C@@H]2C(=O)N(c3ccccc3)C(=O)[C@@H]2C2c3ccccc3C=CN21 (stereo partly drawn),96,x,n,n,n,n
